Screening data (PubChem)
An excerpt weighted towards active compounds, which were near 28% of everything screened.
CYP2C9 inhib: blockers of cytochrome P450 2C9 activity – biochemical, luminescence, ADME assay, primary screen; P11712; CYP2C9 Supersomes, luciferin-H conversion; inhibition, % at 5 µM; 96,000 tested, 20% active; AID 777, 2007;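 active = blocking of liver enzyme CYP2C9 beyond about 50% at 5 µM, limit read from the data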
D1 allo mod: D1 CRE-luciferase signal change, two-sided – cell-based, HEK293 D1, dopamine EC30, D1 allosteric modulator project, primary screen | dopamine EC30 potentiation; actives deviate in either direction | 58,000 tested, 5.9% active | B-score at 10 µM;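 active = luminescence count or its row- and column-corrected plate score outside the 99.7% band of the plate's sample wells, on either side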
Target sequence (P21728 whole entry, looked up): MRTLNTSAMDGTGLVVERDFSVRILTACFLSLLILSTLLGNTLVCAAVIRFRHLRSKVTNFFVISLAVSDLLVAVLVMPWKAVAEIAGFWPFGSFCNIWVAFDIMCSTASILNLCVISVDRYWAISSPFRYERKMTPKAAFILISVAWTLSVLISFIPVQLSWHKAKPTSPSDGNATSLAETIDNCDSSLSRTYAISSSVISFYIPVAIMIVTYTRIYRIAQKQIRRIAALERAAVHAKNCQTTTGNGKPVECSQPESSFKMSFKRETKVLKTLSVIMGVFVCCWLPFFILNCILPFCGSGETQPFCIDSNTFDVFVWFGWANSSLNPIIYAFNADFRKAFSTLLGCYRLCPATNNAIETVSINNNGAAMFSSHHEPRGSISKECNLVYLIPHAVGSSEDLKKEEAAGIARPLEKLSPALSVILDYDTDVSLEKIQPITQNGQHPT
CYP2C9 act: human CYP2C9 activators, primary screen, biochemical, luminescence; Cytochrome P450 2C9 (Homo sapiens), P11712; activation factor at 5 µM; recombinant CYP2C9, luciferin-H conversion; stronger effect = higher value; factor 1 = untreated enzyme, 0 = blocked; 96,000 tested, 1.4% active;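 active = activation factor of 2 or more for CYP2C9 at a 5 µM dose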;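 also: 0 = sulfaphenazole-blocked wells and 1 = vehicle-only wells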
CYP2C19 act: human CYP2C19 activators, primary screen, biochemical, luminescence; 96,000 tested, under 10 active; Cytochrome P450 2C19 (Homo sapiens), P33261; recombinant CYP2C19, luciferin-H EGE luminescence; stronger effect = higher value; 0 = fully inhibited enzyme, 1 = untreated enzyme; activation factor at 5 µM; AID 1025, 2008;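 active = activation factor of at least 2 at 5 µM in the primary screen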;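 also: 0 = wells with 2.5 mM tranylcypromine and 1 = vehicle-only wells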
CYP2C19 inh: blockers of cytochrome P450 2C19 activity – biochemical, luminescence, ADME assay, primary screen | CYP2C19 Supersomes, luciferin-H EGE luminescence, 30 min | inhibition, % at 5 µM | 96,000 tested, 21% active | AID 778, 2007;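 active = CYP2C19 inhibition above a set limit at 5 µM in the primary screen, cut at about 50% in these data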;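 also: plate controls were negative control wells for no effect and 2.5 mM tranylcypromine positive control for full effect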
DAT uptake mod: changed hDAT dopamine uptake under cocaine IC80, either direction, primary screen, cocaine antagonist project, cell-based, LLC-PK1 hDAT, [14C]-dopamine uptake, MLSMR. Sodium-dependent dopamine transporter (Homo sapiens), Q01959. LLC-PK1 hDAT cells, [14C]-dopamine uptake with cocaine IC80; actives deviate in either direction. B-score at 10 µM. 110,000 tested, 1.3% active. AID 449768, 2010;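 active = Z score or B-score, a plate-position-corrected score, falls beyond the plate's 99.7% confidence bounds, in either direction; inactive = both scores lie inside the 99.7% bounds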;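 also: scored against the spread of the other compound wells on the same plate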
Active calls of the source: *; · = not tested or not shown.

SMILES	CYP2C9 inhib	D1 allo mod	CYP2C9 act	CYP2C19 act	CYP2C19 inh	DAT uptake mod
Clc1cccc(Cl)c1Cn1cnc2c(NCc3ccco3)ncnc21	14	·	0.9	1.1	-7	0.0019
CCC(C)n1c(SCC(=O)Nc2cc(C)on2)nc2ccccc2c1=O (stereo not given)	52*	·	0.5	0.4	62*	0.15
N#CC(c1cccc(C(F)(F)F)c1)(c1ncc(C(F)(F)F)cc1Cl)N1CCOCC1 (stereo not given)	42	·	0.6	0.5	52*	0.75
CC(=O)OCC(=O)NCc1ccc2c(c1)OCO2	-3	0.36	1	0.9	5	-1.3
CC(C)(C)c1cc(/C=N/NC(=O)Cc2nc3ccccc3[nH]2)cc(C(C)(C)C)c1O	99*	·	0	0.1	93*	0.96
CCOC(=O)C(C)Sc1ncc(OC)c(Sc2ccc(Cl)cc2)n1 (stereo not given)	83*	·	0.2	0.5	45	0.3
Cc1cc(C(=O)CSc2nnc(-c3ccco3)o2)c(C)n1CC1COc2ccccc2O1 (stereo not given)	78*	1.6	0.2	0	100*	-0.037
CN1C(=S)SC(C)(C)C1NO (stereo not given)	-15	-1.1	1.2	1.1	-10	0.00036
CC(C)COc1ccc(-c2nn(-c3ccccc3)cc2C(=O)Nc2nccs2)cc1	37	·	0.6	0.8	16	-0.11
Cc1sc2nc(SCC(=O)N3CCOCC3)[nH]c(=O)c2c1C	3	0.85	1	0.9	7	-0.23
COc1ccc(CC(=O)Nc2ccc3c(c2)OCO3)cc1S(=O)(=O)N1CCOCC1	-5	0.65	1	1	-4	0.49
CS/C(=N\S(=O)(=O)c1ccc(N)cc1)NS(=O)(=O)c1cccs1	42	1.3	0.6	0.9	9	-0.7
CCCCOP(=O)(c1ccc(N(C)C)cc1)C(O)c1ccncc1 (stereo not given)	74*	0.075	0.3	0.2	80*	-0.0033
N#Cc1ccccc1NC(=O)CSc1nnc(-c2ccccc2O)n1-c1ccccc1	64*	-0.72	0.4	0.7	33	1.3
CCNc1nnc(-c2ccncc2)s1	23	·	0.8	0.3	71*	0.0082
C=CCN(CC=C)c1cnn(-c2nc3ccccc3[nH]2)c(=O)c1Cl	54*	·	0.5	0.4	56*	-0.72
Clc1cccc(Cl)c1Cn1cnc(=NCc2ccco2)c2[nH]cnc21	77*	1.7	0.2	0.7	30	0.59
CCCNc1nc(N)nc(-c2cc(Cl)ccc2OC)n1	26	·	0.7	0.3	74*	2.5
Clc1ccc(-c2nc(-c3ccccn3)no2)cc1Cl	-8	-5.5*	1.1	0.9	13	-0.74
COC(=O)CSc1nnc2n(-c3ccc(OC)cc3)c(=O)c3c4c(sc3n12)CCCCC4	10	-0.94	0.9	1	4	0.27
COc1ccc(NC(=O)c2nc[nH]c2C(=O)N2CCN(C(=O)OC(C)(C)C)CC2)cc1	·	·	·	·	·	-0.66
Cc1ccc(S(=O)(=O)N2CCN(CC(=O)NC3CCCc4ccccc43)CC2)cc1C (stereo not given)	-12	·	1.1	0.3	70*	0.55
Cc1ccc(-c2csc(NC(=O)c3ccno3)n2)cc1	70*	-0.27	0.3	0.6	38	1.1
CC(C)c1cc(C(=O)Nc2cc(Br)ccc2O)no1	39	·	0.6	1	5	-0.79
CC(=O)c1ccc(NC(=O)c2cnn3c(C(F)F)cc(C4CC4)nc23)cc1	·	·	·	·	·	-0.99
c1ccc(CC2CCN(C(c3cccs3)c3nnnn3C3CCCC3)CC2)cc1 (stereo not given)	88*	-1.1	0.1	0.3	68*	-0.72
O=C(CCCSc1nnnn1-c1ccccc1)c1ccc(F)cc1	-60	·	1.6	0.4	59*	-0.084
O=C(CN(Cc1ccco1)C(=O)c1cccc(Cl)c1)Nc1c(Cl)cc(Cl)cc1Cl	62*	·	0.4	0.5	51*	0.016
Cc1cc(C)c(NC2=NCC(=O)N2C2CCCCC2)c(C)c1	85*	·	0.2	0.1	90*	0.86
